# Test results reported in PubChem BioAssay AID624351 (Southern Research Specialized Biocontainment Screening …, 2012).
# The whole screen tested about 2,400 compounds, of which about 1,400 (58%) were called active.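 Rule for the calls: active = inhibition of 30% or more at any tested dose; inconclusive = primary hits over the limit that were never retested; inactive = the rest.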 The set was probably picked from earlier hits. The list shows a part of the results.
# Assay: coupled detection enzyme interference, dose response, artefact control for MgcRacGAP inhibitor project, biochemical, coupled enzyme counter-screen (AID 624351);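 note: signal is the ADP detection kit reading of free GDP without any GAP enzyme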;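 for inhibition: 0% = median positive control wells and 100% = median negative control wells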
# Conditions: ADP Hunter coupled enzyme counter-screen, fluorescence, no MgcRacGAP; series mostly up to 80 µM
SMILES,IC50,inhibition
CCOc1ccc(Nc2n[nH]c(=S)s2)cc1,42.5 µM (active),
COc1ccc(-n2cccc2/C=C/[N+](=O)[O-])cc1,inactive,
CCN1CCN(C(=S)NCC2CCCO2)CC1 (stereo not given),inactive,
O=C(O)c1ccccc1C(=O)Nc1ccc(Nc2ccccc2)cc1,62.4 µM (active),
O=C(CSc1nnc(C2CC2)n1C1CC1)N1CCN(c2ccc(O)cc2)CC1,45.6 µM (active),
Cc1nc(/N=C(\N)NC(=O)N2c3ccccc3Sc3ccccc32)nc2ccccc12,inactive,
Cc1cnc(NC(=O)C(C)N2CCN(C)CC2)s1 (stereo not given),inactive,
Oc1ccc(/C=N/NC(=S)NCC2CCCO2)cc1 (stereo not given),28.5 µM (active),
COc1cccc2c1C(=O)c1c(O)c3c(c(O)c1C2=O)CC(O)(C(C)=NNC(=O)c1ccc(Cl)c(Cl)c1)CC3OC1CC(N)C(O)C(C)O1 (stereo not given),inactive,
Cc1cnc(NC(=O)CN2CCN(c3ccccc3F)CC2)s1,inactive,
COc1cc(CNc2ccc3[nH]c(=O)[nH]c3c2)ccc1OCc1ccccc1F,inactive,
CC1CC(C)CN(C2CCN(Cc3cccnc3)CC2)C1 (stereo not given),inactive,
C/C(CC(=O)Nc1ccc(N(C)C)cc1)=N\NC(=O)c1ccncc1,74.6 µM (active),
O=S(=O)(Nc1ccccc1F)c1cccc(NC(=S)NCCN2CCOCC2)c1,inactive,
N#Cc1ccc(OCC(=O)Nc2ccc(N3CCCC3)cc2)cc1,inactive,
CCCCN(CC)CCNC(=O)c1cc2c(-c3ccc(Cl)cc3)nn(C)c2s1,,22.5% [at 40 µM] (inactive)
Clc1cccc(-c2ccc(C=Nc3ccc(N4CCOCC4)cc3)o2)c1Cl,14.8 µM (active),
Cc1ccsc1/C=N/Nc1nc2ccccc2[nH]1,26 µM (active),
N#CC1=C(S)N(c2ccccc2)C(c2cccs2)NC1=O (stereo not given),inactive,
Cc1ccccc1SCC(=O)OCC(=O)Nc1ccc(N(C)C)cc1,81.6 µM (active),
CC(C)=NNc1cc([N+](=O)[O-])cc2c1C(=O)N(C)S2=O (stereo not given),inactive,
Cc1cc(-c2n[nH]c(=S)n2/N=C/c2sccc2C)n[nH]1,62.4 µM (active),
Nc1ccccc1Sc1ccc(C(=O)c2ccccc2C(=O)O)cc1[N+](=O)[O-],inactive,

SMILES,IC50,inhibition
N#CC1=C(S)N(c2ccccc2)C2(CCCCC2)NC1=O,inactive,
CC1CCC/C(=C\Nc2ccc(O)cc2)C1=O (stereo not given),31.8 µM (active),
COc1cc(CNCc2ccccc2C(F)(F)F)cc(OC)c1,inactive,
COc1cc(CN2CCC(C(=O)N3CCN(c4ccccc4F)CC3)CC2)ccc1O,inactive,
CC(Oc1ccc(Cl)cc1Cl)C(=O)Nc1ccc(O)cc1 (stereo not given),46.9 µM (active),
O=[N+]([O-])c1cnc(Sc2ccncn2)c([N+](=O)[O-])c1,inactive,
Cc1ccccc1OCCn1c(=S)[nH]c2c(N)ncnc21,68.2 µM (active),
COc1cccc(NS(=O)(=O)c2ccc3c(c2)C2C=CCC2C(c2ccc(C(=O)O)cc2)N3)c1 (stereo not given),inactive,
O=C1NC(=NCc2ccccc2)S/C1=C/c1ccc(O)cc1,20.1 µM (active),
Cc1cc(C)c(C#N)c(SCS(=O)Cc2ccc(Cl)cc2)n1 (stereo not given),inactive,
Cc1cccc(Nc2c(-c3ccc(O)cc3)nc3ncccn23)c1,31.7 µM (active),
COc1ccc(CCNCCN2CCOCC2)cc1,inactive,
Cc1[nH]c2ccccc2c1/C=N/Nc1nncn1N,62.6 µM (active),
Oc1ccc(-c2csc(Nc3cccnc3)n2)cc1,15.8 µM (active),
CCOc1cc(/C=N/NC(=O)CCn2nc(C)cc2C)ccc1O,58.5 µM (active),
COc1ccc(NCC(O)Cn2c(C)c(C)c3ccccc32)cc1 (stereo not given),66.8 µM (active),
Cc1ccc(Cl)cc1-c1ccc(C=Nc2ccc(N3CCOCC3)cc2)o1,11.4 µM (active),
Cc1cccc(/C(N)=N/OC(=O)N2c3ccccc3Sc3ccccc32)c1,inactive,
Cc1cc(O)ccc1N=Cc1c(C(F)(F)F)[nH][nH]c1=O,32.8 µM (active),
OCCN1CCN(Cc2ccc3ccccc3c2)CC1,inactive,
COC(=O)C1=C(C)N(CC2CCCO2)C(=O)/C1=C\c1ccc(O)cc1 (stereo not given),24.4 µM (active),
CCS(=O)(=O)c1cc([N+](=O)[O-])c(Sc2ccccc2N)s1,inactive,
COc1cc(/C=C/C(=O)OC(C)C(=O)Nc2c(C)n(C)n(-c3ccccc3)c2=O)ccc1O (stereo not given),45.4 µM (active),

SMILES,IC50,inhibition
Oc1ccc(/C=N/Nc2nccnc2Cl)cc1,21.1 µM (active),
COc1cc(/C=N/NC(=O)C(=O)N2CCCC2)ccc1O,40.8 µM (active),
O=C(N/N=C/c1ccc(O)c(O)c1)c1cccc(S(=O)(=O)N2CCCCC2)c1,72.8 µM (active),
CN(C)c1ccc(-n2cccc2/C=C/[N+](=O)[O-])cc1,inactive,
Cc1c(Cl)cccc1NC(=S)Nc1ccc2[nH]c(=O)[nH]c2c1,inactive,
COc1ccc2c(c1)-c1nc(/N=C/c3ccccc3O)sc1CC2,32.7 µM (active),
O=C(c1ccccc1)N1CCN(C2CCCCC2)CC1,inactive,
Cc1cc(C)cc(NC(=O)C(NCCN2CCOCC2)c2ccccc2)c1 (stereo not given),inactive,
COc1cc2c(cc1NCc1ccc3c(c1)OCO3)oc1ccccc12,inactive,
COc1cc(-c2nc3cnccn3c2Nc2ccc(C)cc2)ccc1O,45.3 µM (active),
CN(CC(=O)NCc1ccncc1)S(=O)(=O)c1ccc(Cl)cc1,inactive,
O=c1c2cc(F)ccc2sn1-c1ccccc1,inactive,
COc1ccc(N2CCN(C(=O)c3ccc(Br)o3)CC2)cc1,inactive,
CCOc1ccc(NCc2cccn2-c2nnc(N3CCC(C(=O)NCCCN4CCCCC4)CC3)s2)cc1,68.9 µM (active),
CCN(Cc1ccccc1)C(c1ccc(C)cc1)c1nnnn1C(C)(C)CC (stereo not given),inactive,
Cc1sc2ccc3sccc3c2[n+]1C,inactive,
C=CCOC(=O)c1cc(-c2ccc(/C=C3\C(=O)NC(=O)C(C#N)=C3C)o2)ccc1Cl,inactive,
O=C(C1CCN(Cc2cc(Cl)ccc2O)CC1)N1CCN(Cc2ccccc2)CC1,inactive,
CN1CCN(C(=O)c2sc(=S)n(-c3ccccc3)c2N)CC1,inactive,
CCOc1cc(/C=N/NC(=O)CCc2n[nH]c(=O)[nH]c2=O)ccc1O,55.6 µM (active),
CCOC(=O)C1=C(C)Nc2ccccc2S1,41.3 µM (active),
COc1ccc2oc(=O)c(C(=O)Oc3ccc(NC(C)=O)cc3)cc2c1,inactive,
Cc1ccsc1/C=N/Nc1cccc(C(=O)O)c1,72.9 µM (active),

SMILES,IC50,inhibition
CCOC(=O)CSC1=NC(=O)/C(=C\c2ccc(OC(C)=O)cc2)S1,inactive,
COc1ccc(Cc2nnc(NC(=O)Cc3cccs3)s2)cc1,inactive,
COc1cc(/C=N/NC(=O)CCN2CCN(C(c3ccccc3)c3ccccc3)CC2)ccc1O,53.4 µM (active),
CNC(=S)Nc1ccc(Nc2ccccc2)cc1,71.8 µM (active),
COc1ccc(NCc2cc3cc(OC)ccc3[nH]c2=O)cc1,inactive,
COc1cc(CNc2ccc(N3CCN(C(C)=O)CC3)cc2)ccc1OCc1ccccc1,13.4 µM (active),
CCOC(=O)C1CCN(Cc2cn[nH]c2-c2ccccc2)CC1,inactive,
CN=c1scc(-c2ccco2)n1/N=C/c1ccc(O)c(O)c1,43.9 µM (active),
Oc1ccc(Cc2ccc(Cl)cc2)c(O)c1,78 µM (active),
O=C(Nc1ccc(O)cc1)C1CC=CCC1 (stereo not given),64.6 µM (active),
O=C1/C(=C\c2ccc([N+](=O)[O-])cc2)CS(=O)(=O)C/C1=C/c1ccc([N+](=O)[O-])cc1,inactive,
O=c1c2ccccc2n2c(=S)[nH]nc2n1-c1ccccc1,20.6 µM (active),
Nc1ccc2c(c1)Cc1cc(N)c(Cl)cc1-2,8.61 µM (active),
O=C1C=CC2(C=C1)O[C@H](Cc1ccccc1)[C@@H](Cc1ccccc1)O2,inactive,
CCn1c(=S)[nH]c2sc3c(c2c1=O)CCCC3,35 µM (active),
CC1C(=O)NN=C1C(=O)N/N=C\c1ccc(O)cc1O (stereo not given),37.7 µM (active),
C=C1c2cccc(O)c2C(=O)C2C(=O)[C@]3(O)C(=O)C(C(N)=O)C(=O)[C@@H](N(C)C)[C@@H]3[C@@H](O)[C@H]12 (stereo not given in full),inactive,
CCC(=O)NC1=C(Cl)C(=O)C(NC(=O)CC)=C(Cl)C1=O,inactive,
N#CC(C#N)=C1C=CC=CN1/C(=C\c1ccco1)C(=O)c1ccc(Br)cc1,inactive,
COc1ccc(CN2CCC(C(N)=O)CC2)cc1OCc1ccccc1,inactive,
Cc1ccc(NC(=O)C2=C(c3ccccc3)S(=O)(=O)CCS2(=O)=O)cc1,inactive,
COC(=O)c1ccc2c(c1)C(C)(C)C(/C=C/c1ccc(O)cc1)=[N+]2C,inactive,
COc1ccc(/C=N/Nc2cc(C)nc3ccc(OC)cc23)c(OC)c1,inactive,

SMILES,IC50,inhibition
CCOC(=O)C1CCN(C2=NC(=O)/C(=C/c3ccc(O)cc3)S2)CC1,22.2 µM (active),
O=C(CN1CCN(Cc2ccccc2)CC1)Nc1ccc(F)c(F)c1,inactive,
CCOc1cc(/C=N/NC(=O)c2ccc(=O)n(C)c2)ccc1O,60.4 µM (active),
COc1cc(/C=N/NC(=O)c2nonc2C)ccc1O,25.6 µM (active),
C[C@@H]1O[C@@H](OC[C@H]2O[C@@H](Oc3cc(O)c4c(=O)cc(-c5ccc(O)c(O)c5)oc4c3)[C@H](O)[C@@H](O)[C@@H]2O)[C@H](O)[C@H](O)[C@H]1O,46 µM (active),
CC1CCN(CC(=O)Nc2ccc(S(=O)(=O)NC3CC3)cc2)CC1,inactive,
Nc1ccc(Nc2ccccc2)c(Cl)c1,15.9 µM (active),
CCN(CC)c1ccc(/C=N/N2CCOCC2)c(O)c1,63.7 µM (active),
O=C1c2cccc(NCCCNCCO)c2C(=O)c2cccc(NCCCNCCO)c21,inactive,
COc1ccc2c(C)cc3n[nH]c(=S)n3c2c1,15.8 µM (active),
CN=c1scc(-c2ccc(F)cc2)n1/N=C/c1ccc(O)c(O)c1,38.6 µM (active),
O=C(CCCCCNC(=O)c1ccccc1)N/N=C/c1ccc(O)cc1O,71 µM (active),
CN(C)c1ccc(NC2=C([N+](=O)[O-])CS(=O)(=O)C2)cc1,51.3 µM (active),
CN(c1ccccc1)c1ccc(/C=N/N2CCOCC2)cc1,36.8 µM (active),
Cc1ccc(/C=[N+](\[O-])c2ccc(N(C)C)cc2)c2nsnc12,16.1 µM (active),
COc1cc(/C=C/C(=O)OCC(=O)Nc2ccc3c(c2)OCCO3)ccc1O,29.2 µM (active),
COc1cc(/C=N/NC(=O)CN(Cc2ccco2)S(=O)(=O)c2ccccc2)ccc1O,49.9 µM (active),
COc1ccc(N2CCN(C(CNS(=O)(=O)c3ccc4c(c3)OCCO4)c3ccco3)CC2)cc1 (stereo not given),inactive,
Nc1c(/C=C2/C=CC(=O)C(O)=C2)c(=O)nc2sc(CC(=O)N3CCOCC3)nn12,67.8 µM (active),
CN(C)C(=S)N=c1ssc(=S)n1Cc1ccco1,inactive,
Cc1ccc(NCCCCO)cc1C,43.3 µM (active),
COc1cccc(C(=O)N2CCN(C3CCN(Cc4ccccc4)CC3)CC2)c1OC,inactive,
Cc1ncc(CO)c(/C=N/Nc2ccc(C(F)(F)F)cn2)c1O,inactive,
